Screening data as filed in PubChem BioAssay.
DT40 TDP1 CPT = qHTS for Inhibitors of human tyrosyl-DNA phosphodiesterase 1 (TDP1): qHTS in cells in presence of CPT. chicken DT40 Tdp1-/-;hTDP1 cells + 20 nM CPT, ATP luminescence, 48 h. Potency, µM (highest dose often 46.2 µM), for inactives: top-dose activity change, negative = growth inhibition, most hits filed as inhibitors. hit rate 12% among 420,000. AID 686979, 2013; also: potency is read from the fitted curve at half-maximal effect; nearly all actives have a fitted effect of over 55% in size
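Chicken DT40 Tdp1-/- cells complemented with human TDP1, 400 cells/well, exposed to compounds plus 20 nM camptothecin for at least 48 h at 37 C; viability read as ATP content by CellTiter-Glo luminescence.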
HT1080 IDH1KD tx = qHTS for induction of synthetic lethality in tumor cells producing 2HG: qHTS for the HT-1080-IDH1KD cell line. Potency, µM (series often up to 46.1 µM), for the others: at the top dose activity, negative = toxicity, most hits filed as cytotoxic. hit rate 2% among 360,000. AID 686971, 2013. HT-1080 IDH1 knockdown viability, ATP luminescence, 48 h;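 also: potency is read from the fitted curve at half-maximal effect; 0% = DMSO wells and -100% = cell-free medium wells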
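Using the IDH1-knockdown HT-1080 line run in the same batch and compound series as the NT line, viability after 48 h at 37 °C was determined by CellTiter-Glo luminescence and expressed as % activity.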
uPA generation = qHTS for Inhibitors of Cell Surface uPA Generation; cell surface uPA generation assay, qHTS; Potency, µM (series often up to 38.3 µM), for the others: at the top dose activity change, negative = inhibition, usual class: inhibitors; hit rate 0.31% among 330,000; AID 540303, 2011; active = well fitted inhibition curve with a large enough effect; inconclusive = small, poorly fitted or top-dose-only effect; inactive = no such curve, though single readings can be large or run the other way; tested in mouse RAW 264.7 cells; also: potency is read from the fitted curve at half-maximal effect; nearly all actives have a fitted effect of over 55% in size
TDP1 cell noCPT = qHTS for Inhibitors of human tyrosyl-DNA phosphodiesterase 1 (TDP1): qHTS in cells in absence of CPT; DT40 Tdp1-/- hTDP1 cells, no CPT, ATP luminescence, 48 h; Potency, µM (doses to about 46.2 µM), for the others: top-dose activity change, negative = growth inhibition, most hits filed as inhibitors; hit rate 15% among 420,000; AID 686978, 2013; also: potency is read from the fitted curve at half-maximal effect; nearly all actives have a fitted effect of over 55% in size
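Compound effects on proliferation are scored in DT40 Tdp1-/-;hTDP1 cells in the absence of CPT. ATP levels (CellTiter-Glo luminescence) are recorded after a ≥48 hr, 37 °C incubation.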
IL-1B inflam inh = qHTS for Inhibitors of Inflammasome Signaling: IL-1-beta AlphaLISA Primary Screen. THP-1 LPS/ATP IL-1B secretion, AlphaLISA, 16 h; active compounds read low. AID 743279, 2014. hit rate 4.7% among 360,000. activity change, % at 57.5 µM; in the data active = activity change below about -50%; inconclusive = mostly about -30% to -49%
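THP-1 cells pretreated 1 hr with compounds (up to 57.5 uM final), then stimulated with LPS (250 ng/mL final) plus ATP (1.25 mM final); secreted IL-1B measured by AlphaLISA after 16 hr, decreased signal indicating inhibition.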
HT1080NT lethal = qHTS for induction of synthetic lethality in tumor cells producing 2HG: qHTS for the HT-1080-NT fibrosarcoma cell line. HT-1080-NT fibrosarcoma viability, CellTiter-Glo ATP luminescence, 48 h. Potency, µM (titrated, usually from 46.1 µM), inactives show at the top dose activity, negative = less viability, usual class: cytotoxic. hit rate 1.6% among 360,000. AID 686970, 2013;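 also: NT is the 2HG producing partner of a matched IDH1 knockdown line; potency is read from the fitted curve at half-maximal effect; 0% = DMSO-treated cells and -100% = media-only wells without cells; nearly all actives have a fitted effect of over 55% in size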
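HT-1080-NT; 750 cells/well; 5% FBS RPMI; 48 h compound, 37 degrees C; CellTiter-Glo luminescence; curve fitting and curve-class assignment.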
Numbers without * were called inactive. Hits are enriched below; roughly 19% of the tested compounds scored in any of these assays. Unless noted, calls follow the shape of the dose curve; as a rule, active = well fitted curve in the direction sought with a large enough effect; inconclusive = small, poorly fitted or top-dose-only effect, or another doubt; inactive = no such curve, though single readings can be large; an effect the other way counts as inactive or inconclusive. Unless noted, % is scaled to controls: 0 for no effect and ±100 for the full control effect.

`COc1cccc(/C=N/Nc2ncnc3c2[nH]c2ccc(C)cc23)c1OC` gave DT40 TDP1 CPT 2.06µM*, HT1080 IDH1KD tx -0.5%, uPA generation -10.3%, TDP1 cell noCPT 5.8µM*, IL-1B inflam inh 149.1 and HT1080NT lethal -10.7%.
`COc1cc(OC)c(NC(=O)c2ccc3nc(C(C)C)oc3c2)cc1Cl` gave DT40 TDP1 CPT 9.2µM* and TDP1 cell noCPT 18.4µM*.
O=C1CC(N2CCC(O)(c3ccc(Cl)cc3)CC2)C(=O)N1Cc1ccc(N2CCCC2=O)cc1 (centres undefined) was read as DT40 TDP1 CPT inconclusive, HT1080 IDH1KD tx -15.1%, uPA generation 3.4%, TDP1 cell noCPT 14.6µM*, IL-1B inflam inh 34.8 and HT1080NT lethal -14.4%.
`O=c1c2c(nc3c(-c4cccc5ccccc45)c[nH]n13)CCC2` gave DT40 TDP1 CPT 25.1µM*, HT1080 IDH1KD tx -3.8%, uPA generation -2.2%, TDP1 cell noCPT inconclusive, IL-1B inflam inh 9.5 and HT1080NT lethal -7.6%.
`Cc1ccc(S(=O)(=O)N2CCN(CC(=O)Nc3ccc([N+](=O)[O-])cc3)CC2)cc1C` gave DT40 TDP1 CPT inconclusive, HT1080 IDH1KD tx -3.9%, uPA generation 5.3%, TDP1 cell noCPT 16.4µM*, IL-1B inflam inh inconclusive and HT1080NT lethal -6.1%.
For COc1ccccc1C1=NOC(C)(c2nnc(Cc3ccccc3)o2)C1 (centres undefined) the results were DT40 TDP1 CPT -3.8%, HT1080 IDH1KD tx 3.0%, uPA generation 6.5%, TDP1 cell noCPT -8.6%, IL-1B inflam inh 20.6 and HT1080NT lethal 0.8%.
Screening Cn1c(=O)c2c(nc(Oc3ccccc3Cl)n2Cc2ccc(C#N)cc2)n(C)c1=O returned DT40 TDP1 CPT -1.1% and TDP1 cell noCPT 3.7%.
CC(C)N1CCN(C(=O)c2ccc(OC3CCN(CCc4ccccc4)CC3)cc2)CC1 was read as DT40 TDP1 CPT inconclusive, HT1080 IDH1KD tx -9.3%, uPA generation -0.5%, TDP1 cell noCPT 23.1µM*, IL-1B inflam inh inactive and HT1080NT lethal -3.7%.
`O=C(Nc1nc2cc3c(cc2s1)OCO3)c1ccco1` gave DT40 TDP1 CPT inconclusive, HT1080 IDH1KD tx inconclusive, uPA generation -5.9%, TDP1 cell noCPT inconclusive, IL-1B inflam inh -1.6 and HT1080NT lethal inconclusive.
For Cc1c2cnn(CC(=O)N3CCN(c4ccccc4)CC3)c(=O)c2c(C)n1Cc1ccccc1Cl the results were DT40 TDP1 CPT inconclusive and TDP1 cell noCPT 2.0%.
Screening CN(C)S(=O)(=O)c1ccc(S(=O)(=O)N2CCCC(C(=O)NC3CCCC3)C2)cc1 (centres undefined) returned DT40 TDP1 CPT inconclusive, HT1080 IDH1KD tx 26.0%, uPA generation -2.1%, TDP1 cell noCPT 2.91µM*, IL-1B inflam inh 1.2 and HT1080NT lethal 16.1%.
`CCOc1ccc(NC(=O)Cn2cc(C(=O)c3ccc(C)c(C)c3)c(=O)c3cc4c(cc32)OCCO4)cc1` gave DT40 TDP1 CPT -10.2% and TDP1 cell noCPT -17.3%.
O=C(O)Cc1cn(-c2ccccc2)nc1-c1ccccc1 was read as DT40 TDP1 CPT 2.7%, HT1080 IDH1KD tx 15.0%, uPA generation -1.1%, TDP1 cell noCPT -20.1%, IL-1B inflam inh -5.5 and HT1080NT lethal 15.1%.
